Screens as filed in PubChem.
HCV inhibitor: qHTS Assay for Inhibitors of Hepatitis C Virus (HCV); Huh7.5.1 HCVcc-Cre infection, luciferase reporter, 44 h; hit rate 3.4% among 340,000; AID 651820, 2012; Potency, µM (top dose mostly 41.8 µM), inactives show top-dose activity change, negative = inhibition, hits mostly inhibitors; also: potency is read from the fitted curve at half-maximal effect
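Cells (1,000/well) were plated 4 h before compound, then infected with HCVcc-Cre virus (~0.5 moi). After 44 h further culture, infection was read as luciferase luminescence following a 15 min substrate incubation at room temperature.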
Pf growth 96h: Primary qHTS for delayed death inhibitors of the malarial parasite plastid, 96 hour incubation | hit rate 6.9% among 320,000 | P. falciparum luciferase reporter growth, 96 h | Potency, µM (series often up to 28.7 µM), inactives show at the highest dose activity change, negative = inhibition, most hits filed as inhibitors; also: potency is read from the fitted curve at half-maximal effect
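96 h incubation, 37 C, 5% CO2, of luciferase-reporter P. falciparum-infected RBCs (2% hematocrit, 0.05% parasitemia final) with test compounds; endpoint luminescence.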
HCMV antiviral: qHTS Assay for inhibitors of the human cytomegalovirus (HCMV); HFF cells, HCMV-luciferase reporter, 72 h; stronger effect = lower value; activity change, negative = inhibition, % at 57.5 µM; hit rate 4.5% among 410,000; AID 1259415, 2018; in the data active = activity change below about -60%; inconclusive = no clear call, values can overlap the other calls; inactive = above about -39%
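Inhibition of viral replication was scored as loss of reporter luminescence in HFFs infected with HCMV-luciferase (MOI 1 PFU/cell) for 72 h; compounds tested at 2 doses, normalized to buffer and Salinomycin controls.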
Pf growth 48h: Primary qHTS for delayed death inhibitors of the malarial parasite plastid, 48 hour incubation; P. falciparum luciferase growth in erythrocytes, 48 h; Potency, µM (top dose mostly 28.7 µM), for the others: at the highest dose activity change, negative = inhibition, most hits filed as inhibitors; hit rate 5.9% among 310,000; also: potency is read from the fitted curve at half-maximal effect
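Erythrocytes infected with P. falciparum carrying an integrated firefly luciferase reporter (2% hematocrit, 0.1% parasitemia final) were exposed to compounds in RPMI 1640 with 0.5% Albumax at 37 C, 5% CO2. Growth inhibition was scored as reduced luminescence.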
Active calls of the source: *; ? = inconclusive; . = no result shown. Only some compounds are listed: those with a hit (about 13% of all), similar ones and a draw of the others. Unless noted, calls follow the shape of the dose curve; as a rule, active = well fitted inhibition curve with a large enough effect; inconclusive = small, poorly fitted or top-dose-only effect, or another doubt; inactive = no such curve, though single readings can be large or run the other way. % is scaled to controls: 0 for no effect and ±100 for the full control effect.

SMILES	HCV inhibitor	Pf growth 96h	HCMV antiviral	Pf growth 48h
O=C(NCc1ccco1)C1CCN(C(=O)N2CCOc3ccc(Cl)cc32)CC1	.	.	-4.8	.
CN(C)Cc1c(C(C)(C)O)[nH]c2cc(C(F)(F)F)ccc12	.	.	24.5	.
CC(Sc1ncc(S(=O)(=O)c2ccc(C(C)C)cc2)c(N)n1)C(=O)Nc1ccccc1 (configuration not stated)	.	.	-73.8*	.
O=C(Nc1nnc(S(=O)(=O)N2CCCc3ccccc32)s1)c1ccc(Cl)cc1	.	.	-15.2	.
CCCCN(C)CCCNC(=O)Cn1ncc2c3ccccc3n(Cc3cccc(Cl)c3)c2c1=O	.	.	12.7	.
CCc1cc(-c2nnn(CCC3COCCO3)c2CC)cc(CC)c1-c1cn(Cc2ccc3ccccc3c2)nn1 (configuration not stated)	.	.	-67.4*	.
CC(=O)N1c2ccc(S(=O)(=O)NCC3CCC(C(=O)NC4CCC(C)CC4)CC3)cc2CC1C (configuration not stated)	?	?	-1.8	13.1µM*
CN(C(=O)CC(=O)Nc1ccc2nc3n(c(=O)c2c1)CCCCC3)c1ccccc1F	.	.	-0.7	.
COc1ccccc1NC(=O)c1nc(S(=O)(=O)Cc2ccccc2)ncc1Cl	?	16.9%	-112.8*	19.9%
COc1ccc(Cl)cc1NC(=O)C[n+]1cccc(C)c1	4.8%	17.7%	-8.4	11.7µM*
CCn1c(=O)n(-c2ccc3c(c2)OCO3)c2nc(-c3cc(OC)ccc3OC)nc(C(N)=O)c21	.	.	5.1	.
CS(=O)(=O)N1CCCC(c2nc(-c3ccc(S(=O)(=O)NCc4ccccc4)cc3)no2)C1 (configuration not stated)	?	?	-94.8*	?
Cc1cc2oc(=O)cc(CN3CCN(S(=O)(=O)c4cccs4)CC3)c2cc1C	?	7.38µM*	-13.3	?
COc1ccccc1OCC(=O)Nc1cc(-c2ccc(C)cc2)no1	.	.	26.2	.
CCC(=O)Nc1c(OC(=O)CC)ccc2c(C)cc(=O)oc12	-6.9%	3.7µM*	4.8	-8.9%
Cc1ccc2onc(CC(=O)N3CCN(c4cccc(C)c4C)CC3)c2c1	.	.	-2.8	.
CC(C)C(c1nnnn1C1CCCC1)N1c2ccccc2CC1C (configuration not stated)	?	?	-20.3	3.7µM*
CCc1nc(SC)ncc1C(=O)N1CCN(c2cc(C)ccc2C)CC1	.	.	5.4	.
COc1ccc(C)cc1-n1nnc(S(=O)(=O)c2ccc(C)cc2)c1C	.	.	-23.5	.
O=C(NNC(=S)Nc1ccc(Br)cc1)c1ccccc1Br	-9.5%	9.28µM*	17.0	46.1%
Cc1c(OC(C)C(=O)O)ccc2c3c(c(=O)oc12)CCCC3 (configuration not stated)	11.8%	10.4µM*	-30.2	-1.5%
CC(C)c1ccc(NC(=O)c2cc3c(=O)[nH]c4ccccc4c3n2C)cc1	.	.	-22.9	.
CC1CCN(C(=O)c2ccc3c(c2)N(Cc2ccccc2F)C(=O)c2ccccc2S3(=O)=O)CC1	.	.	-4.6	.
O=C(Nc1cccc(F)c1)C1CCCN(C(=O)c2ccc(Cl)cc2)C1 (configuration not stated)	-26.9%	?	?	?
CCc1nc2ccc(C(=O)N3CCN(c4ccc(Cl)cc4)CC3)cc2nc1CC	?	5.22µM*	9.3	-9.8%
SMILES	HCV inhibitor	Pf growth 96h	HCMV antiviral	Pf growth 48h
Cc1ccc(NC(=O)Nc2cn(CC(C)C)c(=O)c3ccccc23)cc1N(C)C	.	.	-9.9	.
O=C(CSc1nccn1-c1cccc(Cl)c1)Nc1ccc2c(c1)OCO2	.	.	-37.7	.
Cc1ccc2oc(=O)c3cc(C(=O)NCCCN4CCCC(C)C4)sc3c2c1 (configuration not stated)	?	20.6%	-7.8	4.15µM*
Cc1csc(N(C(=O)c2cccc(S(=O)(=O)N3CCCC3)c2)c2ccccc2)n1	-44.0%	?	-16.2	.
CN(C)CC(CCC(CN(C)C)C(O)(c1ccccc1)c1ccccc1)C(O)(c1ccccc1)c1ccccc1 (configuration not stated)	11.2µM*	1.85µM*	-98.3*	1.85µM*
COCCNC(=O)CSc1nc2cc3c(cc2c(=O)n1CCCC(=O)NCCc1ccc(OC)c(OC)c1)OCO3	11.6%	31.2%	42.0	?
O=C(N/N=C/C(Br)=C/c1ccccc1)C1CC1	-17.2%	9.28µM*	1.2	?
COc1cc(/C=C/c2nnc3c4ccccc4ncn23)cc(OC)c1OC	2.24µM*	?	19.4	9.28µM*
Cc1nc2c(n1C1CCCCC1)C(=O)c1ccccc1C2=O	-11.7%	1.31µM*	-20.9	1.85µM*
C/C(=N\Nc1nc2ccccc2nc1C)c1ccccc1O	-16.5%	1.17µM*	-31.6	?
